Only some compounds are listed: those with a hit (about 17% of all), similar ones and a draw of the others.
TGFb inhibitor: inhibitors of TGF-b signaling; 1.2% of 410,000 active; HepG2 CAGA-GFP TGF-b/SMAD3 reporter, GFP fluorescence, 18 h; TGF-beta stimulated, 500 pg/mL final; Potency, µM (doses to about 46.1 µM), without a hit: at the top dose activity, negative = inhibition, actives largely listed as inhibitors; AID 588855; further: on the % scale 0 is the no-effect control and ±100 the full control effect; nearly all actives have a fitted effect of over 65% in size
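Inhibition of TGF-beta-driven CAGA-GFP reporter expression in HEPG2 cells is measured by cellular GFP fluorescence after 18 h stimulation with 500 pg/mL recombinant TGF-beta in 1% FBS medium at 37 degrees C.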
ATXN2 expr inh: ATXN2 expression inhibition; HEK-293 ATXN2-luciferase reporter, luminescence, 24 h; Potency, µM (highest dose often 57 µM), for inactives: at the highest dose activity change, negative = inhibition, hits mostly inhibitors; 0.72% of 360,000 active; further: on the % scale 0 is the no-effect control and ±100 the full control effect; nearly all actives have a fitted effect of over 55% in size
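ATXN2-luciferase reporter cells (luciferase flanked by upstream and downstream ATXN2 gene portions) were treated 24 h at 37 °C with compounds at up to 57 uM. SteadyGlo luminescence gave expression; GF-AFC fluorescence gave viability.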
DT40 TDP1 no CPT: qHTS for Inhibitors of human tyrosyl-DNA phosphodiesterase 1 (TDP1): qHTS in cells in absence of CPT | DT40 Tdp1-/- hTDP1 cells, no CPT, ATP luminescence, 48 h | Potency, µM (top dose mostly 46.2 µM), inactives show at the highest dose activity change, negative = growth inhibition, actives largely listed as inhibitors | 15% of 420,000 active | AID 686978, 2013; further: on the % scale 0 is the no-effect control and ±100 the full control effect; nearly all actives have a fitted effect of over 55% in size
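DT40 Tdp1-/-;hTDP1 cells, no CPT (DMSO vehicle only), 400 cells/well; compounds pin-transferred; ≥48 hr, 37 °C; CellTiter-Glo 30 min RT dark, luminescence read.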
HepG2 tox: kills HepG2 cells in TGF-b inhibitor counter-screen. HepG2 CAGA-GFP viability, ATP luminescence, 18 h. Potency, µM (doses to about 46.1 µM), for the others: at the highest dose activity change, negative = cytotoxicity, hits mostly cytotoxic. 0.76% of 410,000 active
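CellTiter-Glo luminescence gave cytotoxicity after 18 hours at 37 degrees C. The cells were HepG2 CAGA-GFP in 1% FBS DMEM, stimulated with 500 pg/mL TGF-beta after compound addition. %Activity was normalised to no-cell wells (complete cell-killing) and DMSO (no toxicity), and curves were fitted and classified.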
ATXN viability: viability counter-screen for ATXN expression inhibitors; S2 cells (HEK-293 line with an ATXN2-luciferase reporter) viability, CellTiter-Fluor protease fluorescence, 24 h; Potency, µM (top dose mostly 56.7 µM), hits mostly cytotoxic; 0.49% of 400,000 active; AID 651635; further: nearly all actives have a fitted effect of over 40% in size
DT40 TDP1 CPT: DT40-hTDP1 cell growth loss with CPT; chicken DT40 Tdp1-/-;hTDP1 cells + 20 nM CPT, ATP luminescence, 48 h; Potency, µM (top dose mostly 46.2 µM), without a hit: at the top dose activity change, negative = growth inhibition, most hits filed as inhibitors; 12% of 420,000 active; further: on the % scale 0 is the no-effect control and ±100 the full control effect; nearly all actives have a fitted effect of over 55% in size
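Chicken DT40 Tdp1-/- cells stably complemented with human TDP1 were seeded at 400 cells/well in medium containing 20 nM camptothecin, exposed to pin-transferred compounds, and grown at 37 °C for at least 48 hr. Viability was read as ATP luminescence.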
* hit, by the source's call; i = inactive; ? = inconclusive; / = no result shown; [ ] = another dose, or the depositor's remark. The call rests on the fitted dose curve; in most records, active means well fitted curve in the direction sought with a large enough effect; inconclusive means small, poorly fitted or top-dose-only effect, or another doubt; inactive means no such curve, though single readings can be large; an effect the other way counts as inactive or inconclusive. Potency means the concentration at half of the fitted maximal effect.

SMILES	TGFb inhibitor	ATXN2 expr inh	DT40 TDP1 no CPT	HepG2 tox	ATXN viability	DT40 TDP1 CPT
CCC(C)Nc1nc2c(c(=O)[nH]c(=O)n2C)n1CCOc1ccccc1 (centres undefined)	-2%	-25%	?	-19%	i	21µM*
COC(=O)C(C(=O)OC)c1cc2c(cc1CNS(=O)(=O)c1ccc(C)cc1)OCO2	/	/	5%	/	/	-12%
CCCCNc1c(-c2cccc(SC(C)CC)c2)nc2ccc(Cl)cn12 (centres undefined)	?	0%	15µM*	-20%	i	16µM*
CCCN(CCC)CCCNC(=O)Cn1cnc2onc(-c3ccc(F)cc3)c2c1=O	-16%	-13%	-25%	-41%	i	-14%
O=C(NC1CCCC1)C(c1ccncc1)N(Cc1ccccc1)C(=O)Cc1cccs1 (centres undefined)	1%	2%	-22%	-7%	i	0%
O=[N+]([O-])c1c(NCCO)cc(N2CCCCCC2)c2nonc12	11%	/	-25%	-8%	?	7%
COc1ccc(C(=O)Nc2ccccc2C(=O)OCc2cc(=O)n3c4c(sc3n2)CCCC4)cc1	-13%	/	?	-26%	/	?
COc1ccccc1NC(=O)CN1CCC(n2nnc3cc(F)ccc32)CC1	?	0%	?	-16%	i	16µM*
COc1ccccc1-c1nc(NCc2cccnc2)c2ccccc2n1	/	/	?	/	/	-17%
CC1CCc2cc(F)ccc2N1C(=O)CSc1nnc2c3ccccc3n(C)c2n1 (centres undefined)	-36%	7%	21µM*	2%	i	18µM*
O=C(COC(=O)C1COc2ccccc2O1)c1ccccc1 (centres undefined)	-3%	/	4%	4%	i	-6%
CCOc1ccccc1-n1c(SCC(=O)N2CCCc3ccccc32)nnc1-c1cccnc1	-8%	-2%	?	0%	i	?
Cc1ccc(S(=O)(=O)NCCCNC(=O)OCc2ccccc2)cc1	-8%	-6%	?	-1%	?	?
O=C(NCCc1csc(-c2ccc(C(F)(F)F)cc2)n1)c1ccc(F)c(F)c1	11µM*	20µM*	/	-74%	?	/
Clc1ccc2c(Cl)cc[n+](CCC3CCCCC3)c2c1	0%	/	?	-2%	/	?
C/C(=N\NC(=S)Nc1cccc(C)c1)c1ccccc1	-20%	42%	1.1µM*	-19%	i	2.8µM*
Cn1cc(S(=O)(=O)c2ccc(Cl)cc2)c(=O)c2cc(F)c(N3CCCC3)cc21	0%	/	16µM*	11%	/	21µM*
Cc1cccc(N2CCN(c3ncnc4onc(C)c34)CC2C)c1 (centres undefined)	-25%	/	2.3µM*	-6%	/	4.6µM*
CCOC(=O)Cc1csc(NC(=O)CN2CCCCC2)n1	2%	-6%	-14%	0%	i	-34%
O=C(CCCN1C(=O)/C(=C/c2ccccc2)SC1=S)Nc1cccc(O)c1	14µM*	/	23µM*	-67%	?	18µM*
Cc1c(NC2=CC(=O)CC(C)(C)C2)c(=O)n(-c2ccccc2)n1C	9%	-6%	-21%	-27%	i	16%
COc1ccc2c(c1)CC/C(=C\Nc1ccc3c(c1)OCO3)C2=O	1%	45%	?	-33%	i	15µM*
Cc1ccc(S(=O)(=O)N(CC(=O)Nc2c(C)cccc2C)c2cccc(Cl)c2)cc1	?	/	15µM*	-13%	/	?
Cc1ccc(CN(Cc2ccco2)C(=O)COc2ccc(C(C)C)cc2)cc1	?	/	?	-56%	/	?
COc1cc2c(cc1OC)[C@@H](NC(=O)CCc1ccccc1)[C@H](OCc1ccccc1)C2	-17%	11%	?	-36%	i	10µM*
SMILES	TGFb inhibitor	ATXN2 expr inh	DT40 TDP1 no CPT	HepG2 tox	ATXN viability	DT40 TDP1 CPT
COc1ccc(-c2cn(-c3ccc(C)cc3)c(S(=O)(=O)CC(=O)Nc3ccc(F)cc3)n2)cc1	-26%	-10%	21µM*	-37%	?	16µM*
COc1ccc(CN(C(=O)c2nsc(Cl)c2Cl)C(C(=O)NC2CCCCC2)c2ccc(OC)cc2)cc1 (centres undefined)	-7%	-30%	23µM*	-20%	i	5.8µM*
CC(C)CCC[C@](C)(O)c1ccc(C(=O)O)cc1O	/	5%	-5%	/	i	1%
Cc1noc(C)c1S(=O)(=O)Nc1cccc(CO)c1	-1%	-7%	18%	-8%	i	8%
CCN(CC)CCN(C(=O)c1ccc2c(c1)OCCO2)c1nc2c(Cl)cccc2s1	-1%	-26%	?	-3%	i	18µM*
CCOc1ccc2nc3c(cc2c1)CN(CCCO)C(=NCCOC)S3	-2%	19%	15µM*	-2%	i	?
CCC(c1nnnn1-c1ccc2c(c1)OCCO2)N1CCN(c2ccc(C(F)(F)F)cc2[N+](=O)[O-])CC1 (centres undefined)	/	1%	23µM*	/	i	15µM*
CN1C(=O)C(O)(CC(=O)/C=C\c2ccc3c(c2)OCO3)c2ccccc21 (centres undefined)	?	-15%	?	-15%	?	?
C=CCNc1nc(NCCOC)c2sc(-c3ccccc3)cc2n1	?	?	13µM*	-43%	?	?
COc1cc(/C=C/c2ccc3cccc(O)c3n2)ccc1O	?	/	16µM*	-53%	/	?
O=C(/C=C/Nc1ccccc1)c1ccccc1	-7%	77%	-6%	-28%	i	-25%
COC(=O)c1cc(S(=O)(=O)N2c3ccccc3CC2C)c[nH]1 (centres undefined)	8%	10%	?	-1%	i	?
O=C(Nc1ccc(Cl)cc1)c1ccc(OCC2CCCO2)cc1 (centres undefined)	-8%	26%	?	-14%	i	8%
CN(CC(=O)Nc1ncn[nH]1)S(=O)(=O)c1cc(Cl)ccc1Cl	-2%	4%	3%	-3%	i	12%
